PubChem BioAssay (NCI)
This is part of a sample that, as a whole, favours compounds with a hit. Of some 83,000 tested, about 20% had one in any assay.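 Method: cells in 96-well plates; compound added at one concentration; 48 h incubation; percent growth measured; values under 10 scored active.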 Unmarked numbers belong to inactive results. Active and inactive are the calls of the source.

tested on: HOP-62 NSCLC; assay: NCI-60 one-dose screen, 48 h (100 = growth as untreated, 0 = no growth, -100 = all killed); settings: 10 µM unless noted
Protocol: Growth inhibition of the HOP-62 human Non-Small Cell Lung tumor cell line is measured as a screen for anti-cancer activity. Cells are grown in 96 well plates and exposed to the test compound for 48 hours. Compounds are tested at a single concentration, which is 10^-5 M for most compounds. The reported endpoint is percent growth (GI% or GIPRCNT), where numbers from 0 - 100% represent growth inhibition, and numbers from -100% - 0 represent cell death. For example, a value of 40 represents 60% growth inhibition. A value of 0 means no net growth occurred over the course of the experiment. A value of -40 indicates 40% of cells at the beginning of the experiment died by the end of the experiment. A value of -100 means all cells are dead at the end of the experiment.
NCI-60 Human Tumor Cell Lines Screen was performed using the standard one-dose NCI protocol, which is described in more detail at https://dtp.cancer.gov/discovery_development/nci-60/default.htm.
Compounds with GIPRCNT values below 10 were considered active. Activity score was based on GIPRCNT using the following formula: […]
Score is 0 for GIPRCNT values of 100 or above, 50 for GIPRCNT values of 0, and 100 for GIPRCNT values of -100.

SMILES	growth
N#Cc1c(-c2ccc(F)cc2)cc(-c2c[nH]c3ccccc23)nc1-c1c[nH]c2ccccc12	101%
O=C(CCl)Nc1ccc(NC(=O)c2cc(Cl)ccc2O)c(Cl)c1	101%
O=C(CCCCCCNC(=O)C(O)(O)C(F)(F)F)Nc1nc2ccccc2s1	0.982% (active)
COc1cc(/C=C2/C(=O)Nc3ccc(Cl)cc32)ccc1OCc1ccc(Cl)cc1	92.1%
O=c1[nH][nH]c(-c2ccc(F)cc2)c1-c1nc2ccccc2s1	89.4%
CC(C)(C)c1cc(NC(=O)Nc2ccc(-c3cn4c5c(sc4n3)CCc3c[nH]cc3-5)cc2)no1	-28.1% (active)
Cc1ccc(S(=O)(=O)NCCCNc2nccc(-c3[nH]c(-c4ccccc4)nc3-c3ccc(F)c(O)c3)n2)cc1	112%
CC1(C)C=Cc2cc(/C(N)=N/C(N)=N/c3nc4ccccc4s3)ccc2O1	5.82% (active)
CCN(CC)S(=O)(=O)c1ccc(-c2nc(C(Cl)Cl)nc3cc(-c4ccc(F)cc4)nn23)cc1	10.3%
O=C1[C@H]2Cc3c([nH]c4ccccc34)[C@H](c3ccc(Cl)cc3)N2C(=O)CN1C1CCN(CC2CCCCC2)CC1	79.7%
CC1=C(C)C(=O)C(Nc2cccc(C(=O)OC(C)(C)C)c2)=C(Cl)C1=O	103%
CC1(C)CC[C@]23CC[C@]4(C)[C@H](CC[C@@H]5[C@@]6(C)CC[C@H](NCO)C(C)(C)[C@@H]6CC[C@]54C)[C@H]2[C@H]1OC3	79.8%
C#CCN(C)CCCOc1ccc(NCc2ccc(C(=O)NO)cc2)cc1Cl	24.8%
NC1=NC2(CCCC2)N(c2ccc(S(=O)(=O)Nc3nccs3)cc2)C(N)=N1	110%
COc1ccc(/C(=N\N=C(N)N)c2ccc(Cl)cc2)cc1OC	69.1%
Clc1ccc2[nH]cc(-c3nn4cc(-c5ccncc5)nc4s3)c2c1	46.6%
Cc1[nH]c(C(=O)Nc2ccccc2OCc2cccc(C(=O)NC3CCCNC3)c2)c(Cl)c1Cl (stereo not given)	-42.2% (active)
CCOC(=O)c1c(NCC(=O)Nc2cccc([N+](=O)[O-])c2)sc(C(C)=O)c1C	7.61% (active)
COc1cc2c3c(cc4c5c(ccc4c3c1OC)OCO5)N(CCN(C)C)C2=O	6.73% (active)
CC(Nc1ncnc2ccc(-c3cnc4cnccn34)cc12)c1ccccc1 (stereo not given)	68.8%

SMILES	growth
CS(=O)(=O)c1nccc(-c2c(-c3cccc(OCc4ccc(Cl)c(C(F)(F)F)c4)c3)nc3sccn23)n1	32%
COc1ccc(-c2c3c(cn2Cc2cccc(OC)c2)-c2oncc2CCC3)cc1	102%
CCCCCCNC(=O)Oc1ccc(/C(=C(/C)c2ccc(OC)cc2)c2ccc(OCCN3CCCCCC3)cc2)cc1	-9.29% (active)
N#CC1=C2NCCCNc3oc(nc3C#N)Cc3ccccc3CC(=N1)O2	97.8%
Cc1cc(=O)oc2cc(OCCCOc3ccc(/C=C/C(=O)Nc4ccc(Br)cc4)cc3)ccc12	85.2%
COCCOc1ccc2ncc(C#Cc3cncc(C(=O)Nc4ccc(CN5CCN(C)CC5)c(C(F)(F)F)c4)c3)n2n1	18.4%
C[C@]12CC[C@H]3[C@@H](CC=C4C[C@@H](O)CC[C@@]43C)[C@@H]1CC[C@@H]2[C@](C)(O)CCc1cccnc1	61.3%
Cn1cc(-c2nn3cc(-c4ccncc4)nc3s2)c2cc(Br)ccc21	71.6%
NS(=O)(=O)c1ccc(Nc2nc(N/N=C/c3ccc4c(c3)OCO4)nc(Nc3ccccc3)n2)cc1	29%
Nc1ncc(-c2ccc3ncnc(NCc4ccccc4)c3c2)cn1	35.7%
Cc1ccc(-c2nc(SCC(=O)c3ccccc3)nc(Nc3ccc(S(N)(=O)=O)cc3)c2C#N)cc1	26.2%
O=C1CSC(c2cn(-c3ccccc3)nc2-c2ccc(Cl)cc2)N1c1ccccc1 (stereo not given)	99.6%
CN(C)c1ccc(/C=N/Nc2nc(N/N=C/c3ccc(N(C)C)cc3)nc(N3CCCCC3)n2)cc1	81.8%
C#C[C@]1(O)CC[C@H]2[C@@H]3CC=C4c5sc(Nc6ccc(C)cn6)nc5CC[C@]4(C)[C@H]3CC[C@@]21C	6.21% (active)
N#Cc1nc(-c2ccccc2)oc1N1CCC(C2(C(F)(F)F)N=N2)CC1	113%
CN1CC[C@@H]2[C@@]3(C)CC[C@H](O)C(C)(C)[C@@H]3CC[C@@]2(C)[C@]2(C)CC[C@@]3(CO)CCC(C)(C)C[C@@H]3C12 (stereo not given in full)	101%
Cc1ccccc1N1CCN(C2=C(Cl)C(=O)c3ncccc3C2=O)CC1	59.5%
Cn1ncc2c(C(=O)c3ccc(F)cc3)nc(C(C)(C)C)nc21	94.8%
COc1ccc(/C=N/NC(=O)CSc2nc(-c3cnccn3)cc(-c3cccs3)c2C#N)cc1	53.4%
O=C(CCCCCCN1CC(=O)N2[C@@H](c3ccc(Cl)s3)c3[nH]c4ccccc4c3C[C@H]2C1=O)NO	61.5%
